Results as given in PMC5540273 (PLoS ONE, 2017).

system: T1, YSK4; conditions: concentration: 1 μM,replicates: in singlicate; n = 1
T1 construct: gene MAP3K19
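Note: KINOMEscan kinase panel screen.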

SMILES	%Inh
CNC(=O)c1ccccc1Sc1ccc2c(/C=C/c3ccccn3)n[nH]c2c1	78%
NC(=O)c1cc(-c2ccccc2)cc2c(C3CCNCC3)c[nH]c12 [GSK301362]	50%
C[C@H]1Oc2cc(cnc2N)-c2c(nn(C)c2C#N)CN(C)C(=O)c2ccc(F)cc21	0%
Cc1ccc2c(-c3ccncc3)c(-c3ccc(F)cc3)nn2c1.Cl [GW461484]	0%
CCN(CC)CCCCNc1ncc2cc(-c3c(Cl)cccc3Cl)c(NC(=O)NC(C)(C)C)nc2n1	49%
O=C(NCCCN1CCOC1=O)c1cnc(NCc2cc(Cl)ccc2Cl)nc1NC1CCCC1	11%
Nc1nc(Nc2ccccc2)cc(-c2ccc3c(N)n[nH]c3c2)n1 [GSK2225749]	46%
Cc1ccc(-n2nc(C(C)(C)C)cc2NC(=O)Nc2ccc(OCCN3CCOCC3)c3ccccc23)cc1 [GW839464]	0%
O=C(NCCNc1ccnc(NCc2ccc(F)cc2)n1)c1cc2ccccc2s1 [GSK1379944]	27%
